The record followed here is PubChem BioAssay (NCATS).

A number with no mark means an inactive call. The rule behind the calls is not given here. Some results are limits rather than exact numbers.
Potency is the fitted concentration of half-maximal effect.

This experiment deals with HIV-1 nucleocapsid protein NCp7 (binding to TG oligonucleotide). Nature of the experiment: HIV Nucleocapsid (AID 346).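 Note: potency is for inhibitors that block NC binding and lower polarization.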 The conditions noted are these: HIV-1 NC / fluorescein-TGTGTGTG probe, fluorescence polarization. The method, boiled down:
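10 nM TG4xF probe with 100 nM nucleocapsid protein in high-salt Hepes pH 7.5 (250mM NaCl) containing 1uM ZnCl2 and reducing agents. Compound inhibition of binding was read as fluorescein polarization after 1 hr at room temperature.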
In the case of `COCCn1c(=O)c(-c2cc(F)cc(F)c2)nc2cnc(Oc3cccc(Cl)c3)nc21`, the Potency is greater than 20 µM. Turning to `Cc1nc2cnc(N3CCNCC3)nc2n(-c2ccccc2)c1=O`, the Potency is greater than 20 µM. Then `O=C(c1cnccn1)N1CCC2(CCN(Cc3nccs3)CC2)CC1`, with greater than 20 µM; and `COc1ccc(-c2nc3cnc(N4CCNCC4)nc3n(C)c2=O)cc1`, with greater than 20 µM.

As to `CN(C)Cc1ccccc1-c1nccc(N(C)C)n1`, the Potency is greater than 20 µM.

For `COc1ccc(Oc2ncc3nc(-c4cccc(C#N)c4)c(=O)n(Cc4cccc(OC)c4)c3n2)cc1`, the Potency is greater than 20 µM.

Take `CCNc1ncc2nc(-c3cc(F)cc(F)c3)c(=O)n(Cc3ccc(F)cc3)c2n1`: the Potency was greater than 4 µM. For `Cc1nc2cnc(N3CCNCC3)nc2n(C2CC2)c1=O`, the Potency was greater than 20 µM. For the compound `CN(C)c1ccc(-c2cncnc2NCc2cccs2)cc1`, the Potency was greater than 20 µM. Then `CN(C)c1ncc2nc(-c3cc(F)cc(F)c3)c(=O)n(C)c2n1`, with greater than 20 µM; and `COc1ccc(Oc2ncc3nc(-c4ccccc4)c(=O)n(CCC#N)c3n2)cc1`, with greater than 20 µM. Turning to `COc1cccc(-c2cc(NCc3cccc(C)c3)ncn2)c1`, the Potency is greater than 20 µM. Take `COc1ccc(NC(=O)N2CCCC3(CCN(C(=O)c4ccc(OC)cc4)CC3)C2)cc1`: the Potency was greater than 20 µM. For `CC(C)CN1CCC2(CC1)CCN(S(=O)(=O)c1ccccc1)CC2`, the Potency was greater than 20 µM. Consider `CN(C)C(=O)c1ccc(-c2cc(Nc3ccccc3)ncn2)cc1`, for which the Potency is greater than 20 µM.
